Bioassay records deposited in PubChem by Sanford-Burnham Center for Chemical Genomics.
MPTP block = mitochondrial permeability transition pore inhibitors, primary screen, biochemical, isolated mouse mitochondria, absorbance | Ca2+ swelling absorbance, 30 min | inhibition, % at 10 µM | actives 1.4% (n = 360,000);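 active = inhibition of 50% or more, scaled per plate between neutral and stimulator controls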;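 note: 0% = DMSO wells given calcium and 100% = 1 mM EGTA wells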
MIN6 prolif = inducers of MIN6 beta-cell proliferation, primary screen, ATP luminescence, uHTS; AID 2380, 2010; actives 0.29% (n = 330,000); MIN6 cells proliferation, ATPlite luminescence, 48 h; cells starved in 0.2% serum; 100% = growth in 10% serum; proliferation, % at 10 µM;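 active = compounds whose signal lies at least 3.5 SD above the mean of all wells on their plate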;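 note: 0% = DMSO-treated cells in low-serum medium and 100% = 10% serum control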
FAS-TE inh = FAS thioesterase domain inhibitors, primary screen, biochemical, fluorescence intensity, uHTS; recombinant FAS-TE, OMFH fluorogenic substrate, fluorescence endpoint; inhibition, % at 15 µM; Fatty acid synthase (Homo sapiens), P49327; actives 0.67% (n = 360,000);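 active = compounds whose normalised, plate-corrected inhibition of enzyme fluorescence in the single-dose primary screen is 50% or more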;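 note: 0% = DMSO with enzyme and 100% = substrate without enzyme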
GRIN3A LBD mod = binders of NR3A ligand-binding domain, primary screen, biophysical, differential scanning fluorimetry, uHTS; Tm shift relative to glycine control, % at 25 µM; Glutamate receptor ionotropic, NMDA 3A (GRIN3A) ligand-binding domain; AID 1259313, 2017; NR3A LBD differential scanning fluorimetry, Tm shift; 0% = protein alone, 100% = glycine-bound protein; actives 2.5% (n = 340,000);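 active = melting temperature shift of at least 10% of the positive control shift, at one fixed dose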
pCIP destab = p/CIP-EGFP fusion destabilizers, primary screen, fluorescence, F442A cells; AID 1984, 2009; 16 h; decrease of EGFP signal, % at 10 µM; actives 0.01% (n = 290,000); Q05BA5;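 active = EGFP signal decrease of at least 30% at 10 µM or well 3 SD below plate mean, unless failing retest; inactive = the rest, including hits failing retest or dose response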
Target sequence (Q05BA5 1-1403): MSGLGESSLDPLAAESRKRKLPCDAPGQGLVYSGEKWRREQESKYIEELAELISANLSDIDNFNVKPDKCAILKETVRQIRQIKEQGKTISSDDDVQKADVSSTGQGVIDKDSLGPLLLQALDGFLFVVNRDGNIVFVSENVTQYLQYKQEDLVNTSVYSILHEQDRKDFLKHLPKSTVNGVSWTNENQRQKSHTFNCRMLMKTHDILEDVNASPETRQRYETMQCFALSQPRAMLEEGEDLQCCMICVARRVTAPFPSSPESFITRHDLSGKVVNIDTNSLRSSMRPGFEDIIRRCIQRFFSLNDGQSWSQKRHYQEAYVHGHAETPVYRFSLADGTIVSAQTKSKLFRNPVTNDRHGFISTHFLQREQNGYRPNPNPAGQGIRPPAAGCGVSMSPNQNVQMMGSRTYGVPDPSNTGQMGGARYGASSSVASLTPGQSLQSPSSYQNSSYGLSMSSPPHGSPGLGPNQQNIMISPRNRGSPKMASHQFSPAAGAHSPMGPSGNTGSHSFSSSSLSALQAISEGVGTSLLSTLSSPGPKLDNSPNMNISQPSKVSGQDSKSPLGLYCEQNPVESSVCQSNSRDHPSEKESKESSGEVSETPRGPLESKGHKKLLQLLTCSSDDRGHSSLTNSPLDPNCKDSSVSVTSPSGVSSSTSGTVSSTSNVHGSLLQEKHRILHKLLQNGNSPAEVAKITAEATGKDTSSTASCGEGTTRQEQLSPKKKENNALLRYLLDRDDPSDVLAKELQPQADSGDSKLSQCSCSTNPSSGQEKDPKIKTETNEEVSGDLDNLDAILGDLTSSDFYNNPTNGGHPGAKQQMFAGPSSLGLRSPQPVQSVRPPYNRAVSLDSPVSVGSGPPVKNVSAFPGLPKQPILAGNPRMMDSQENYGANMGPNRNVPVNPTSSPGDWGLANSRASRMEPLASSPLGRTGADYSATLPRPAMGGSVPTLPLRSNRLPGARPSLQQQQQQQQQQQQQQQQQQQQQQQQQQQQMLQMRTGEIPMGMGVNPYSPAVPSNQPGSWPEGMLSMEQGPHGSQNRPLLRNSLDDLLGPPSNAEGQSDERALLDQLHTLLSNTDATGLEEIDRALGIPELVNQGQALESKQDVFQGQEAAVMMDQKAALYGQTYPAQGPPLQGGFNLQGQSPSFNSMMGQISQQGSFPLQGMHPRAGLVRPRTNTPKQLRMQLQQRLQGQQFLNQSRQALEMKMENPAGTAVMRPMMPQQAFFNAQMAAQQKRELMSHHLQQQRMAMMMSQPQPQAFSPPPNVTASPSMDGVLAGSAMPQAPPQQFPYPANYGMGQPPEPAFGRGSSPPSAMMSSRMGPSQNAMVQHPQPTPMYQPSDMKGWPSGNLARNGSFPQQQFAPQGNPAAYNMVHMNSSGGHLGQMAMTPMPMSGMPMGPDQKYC
An asterisk follows results filed as active; / = no result given. This is a sample that favours compounds with a hit; in the whole collection about 4.1% have one here.

SMILES	MPTP block	MIN6 prolif	FAS-TE inh	GRIN3A LBD mod	pCIP destab
COP(=O)(OC)C(Nc1ccc(C)cc1)c1ccc([N+](=O)[O-])cc1 (stereo unspecified)	0	3	-4	15*	6
COc1ccc(CNC(=O)C2Cc3c(-c4ccccc4Oc4ccccc4)ccnc3O2)cc1OC (stereo unspecified)	0	/	13	/	/
CCOc1ccc(NCC(=O)Nc2ccc(C)cc2C)cc1	2	-2	-5	-1	6
Cc1ccc(-c2nnc3ccc(SCC(=O)N4CCc5ccccc54)nn23)cc1	0	0	-2	0	-15
CN(C)c1ccc(C(CN)c2c[nH]c3ccccc23)cc1 (stereo unspecified)	2	-4	-35	-1	-1
CN1CCN(C(=S)C(=O)Nc2ccccc2)CC1	3	-2	-7	0	-15
O=C1/C(=C/c2ccco2)CCc2ccccc21	4	0	1	14*	-10
Cc1n[nH]c(=S)n1/N=C/c1ccccc1OCc1ccc(Cl)cc1Cl	2	-1	-6	16*	1
CC1CCc2nc(NC(=O)Nc3ccc4c(c3)OCO4)sc2C1 (stereo unspecified)	24	-4	2	31*	-7
Cn1c2ccccc2c(=O)c2c(=O)n(-c3ccccc3)c(C3CCCCC3)nc21	2	-2	5	-7	-14
CC(C)Oc1ccc(S(=O)(=O)N2CCOCC2)cc1NC(=O)c1cc([N+](=O)[O-])ccc1N1CCOCC1	-1	3	35	3	/
O=S(=O)(O)c1cccc2c(N=Nc3ccc(O)c4ncccc34)cccc12	11	/	75*	1	-4
COc1ccc(C(=O)COC(=O)CNC(=O)c2ccc(OC)cc2)cc1	0	-4	-1	11*	2
Cc1ccccc1OCc1nc2ccccc2c(=O)n1/N=C/c1cn[nH]c1-c1ccc(Br)cc1	5	0	-10	26*	-20
COCCOc1ccc(C(F)(F)F)cc1NC(=O)COC(=O)Cc1c[nH]c2ccccc12	1	3	25	21*	/
O=C(NCCC(=O)N1CCC2(CC1)NCCc1[nH]cnc12)c1cccc(C(F)(F)F)c1	-1	-1	-11	-1	-17
Cc1cc(N/N=C/c2ccc(O)cc2)c2cccc(C)c2n1	2	-4	-3	12*	-3
Cc1ccc(NC(=O)/C=C/c2cccc(C(F)(F)F)c2)cc1	17	0	2	25*	-2
c1ccc(-c2cc(-c3ccncc3)nc3ccc4ccccc4c23)cc1	7	0	33	22*	6
COc1ccc(CNC(=O)C(=O)NCC2OCCN2S(=O)(=O)c2ccc(F)cc2)cc1 (stereo unspecified)	-1	-3	-3	1	-7
CCc1nc2c(OCc3ccc(OC)cc3)cccn2c1N(C)C(=O)c1ccncc1	1	/	-2	/	/
Oc1ccc(/C=N/NC(=S)Nc2cccnc2)c(O)c1O	3	/	-13	2	-4
O=C(Nc1ccccc1Sc1ccccc1)c1ccc(F)cc1	1	-1	44	19*	2
C=CCOc1c(Br)cc(/C=C2/C(=O)ON=C2C)cc1OC	1	-4	-4	1	-5
CNC(=O)C1Cc2c(-c3ccc4c(c3)OCO4)ccnc2O1 (stereo unspecified)	0	/	-8	/	/
SMILES	MPTP block	MIN6 prolif	FAS-TE inh	GRIN3A LBD mod	pCIP destab
CCOC(=O)[C@]12CCC=C1N(CCC1=CCCCC1)C(=O)[C@H](CC(=O)N1CCSCC1)C2	1	/	-6	/	/
COC(=O)C1CCN(C(=O)COC(=O)c2oc3ccccc3c2C)CC1	2	-3	-11	17*	/
COc1ccc(Nc2nc(-c3cccc(OC)c3O)nc3ccccc23)cc1	1	-3	29	11*	1
O=C(Nc1ccc(-c2noc(-c3cccs3)n2)cc1)c1cccnc1	-3	-3	13	28*	4
Cc1ccc(S(=O)(=O)c2c(N)n(NC(=O)c3ccccc3C)c3nc4ccccc4nc23)cc1	11	-1	9	11*	9
O=C(CN1CCCCC1)Nc1ccc(S(=O)(=O)N2CCCCCC2)cc1	-1	-3	1	11*	2
CCN1CCN(C(=O)/C(=C/c2ccco2)NC(=O)c2ccccc2)CC1	-1	1	-7	-2	-1
Cc1cccc(C)c1OCC(=O)Nc1ccccc1N1CCCCC1	-2	-5	26	0	12
O=C(COC(=O)c1ccc(O)cc1O)Nc1cc(-c2ccccc2)nn1-c1ccccc1	1	-4	14	25*	/
Cc1cc(=O)c(C(=O)O)nn1-c1ccccc1F	-3	-3	-4	-2	1
O=C(COC(=O)Cc1c(Cl)cccc1Cl)Nc1ccccc1-c1ccccc1	1	-2	26	2	-11
Cc1ccc(NC(=O)Nc2nnc([C@H]3C[C@H](O)[C@@H](CO)O3)s2)cc1	0	/	-6	/	/
O=C(CCl)NCCCN(C(=O)C(Cl)Cl)c1ccc([N+](=O)[O-])cc1	2	-2	-5	0	-4
C=CCSc1nc2c(c(=O)n(C)c(=O)n2C)n1CC	-2	5	-6	2	10
Cc1ccc(S(=O)(=O)Nc2cccnc2)cc1	1	4	-6	1	-8
C/C(=N\NS(=O)(=O)c1ccccc1)c1cccc(NC(=O)c2cccc(Cl)c2)c1	2	1	16	15*	0
CC(=O)c1ccc(NC(=O)COc2ccccc2C(=O)Nc2ccccc2)cc1	5	-2	17	15*	-7
COc1cccc(-c2cc(=O)c3cc(NC(=O)c4ccccc4)ccc3[nH]2)c1	1	-7	-8	26*	-6
CCCNC(=O)N1C[C@H](O)COC[C@@H]2O[C@@H](CC(=O)NCCCN3CCOCC3)CC[C@H]21	0	/	/	/	/
COc1ccc(NS(=O)(=O)c2cc(Br)cc3c2N(C(C)=O)CC3)cc1	0	-4	13	35*	-6
CCOc1ccc(OCC(=O)OCC(=O)Nc2ccccc2C#N)cc1	-3	-2	-5	0	/
Cc1ccc(NC(=O)Nc2nc3ccccc3s2)cc1NC(=O)Nc1nc2ccccc2s1	0	-7	1	28*	6
N#CCCN(Cc1cccnc1)S(=O)(=O)c1ccc(S(=O)(=O)NC2CCCCC2)cc1	1	-2	-5	14*	-1
Cc1ccc(/C=N/n2c(-c3ccc(Cl)cc3)n[nH]c2=S)s1	1	-3	-3	21*	18
CCOc1ccc(NC(=O)CNc2ccc(C)cc2Cl)cc1	11	-3	17	34*	2
CCOc1cccc(-c2c(C(=O)N/N=C/c3ccc(C)s3)nnn2-c2nonc2N)c1	1	-2	10	21*	9
